The sample as a whole holds a higher share of hits than the screen did.
ERK EGF block = EGF-driven ERK pathway inhibition | HEK293-V1b, EGF-stimulated phospho-ERK AlphaScreen | Potency, µM (top dose mostly 11.5 µM), usual class: inhibitors | 130,000 compounds, 0.41% hits | AID 1454; further: nearly all actives have a fitted effect of over 55% in size
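HEK293 cells stably expressing V1b receptor, serum-reduced (1% FBS) overnight, pretreated 30 min with compound, then stimulated 5 min with 25 nM EGF; phospho-ERK detected by AlphaScreen SureFire. AC50 from Hill fits, normalized to DMSO and EGF.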
NPSR antag = neuropeptide S receptor (human) antagonism, cAMP | CHO-NPSR cells, cAMP TR-FRET, antagonist mode | Potency, µM (titrated, usually from 38.3 µM), usual class: inhibitors | 220,000 compounds, 1% hits | AID 1461; further: nearly all actives have a fitted effect of over 50% in size
Target sequence (Q6W5P4 whole entry, looked up): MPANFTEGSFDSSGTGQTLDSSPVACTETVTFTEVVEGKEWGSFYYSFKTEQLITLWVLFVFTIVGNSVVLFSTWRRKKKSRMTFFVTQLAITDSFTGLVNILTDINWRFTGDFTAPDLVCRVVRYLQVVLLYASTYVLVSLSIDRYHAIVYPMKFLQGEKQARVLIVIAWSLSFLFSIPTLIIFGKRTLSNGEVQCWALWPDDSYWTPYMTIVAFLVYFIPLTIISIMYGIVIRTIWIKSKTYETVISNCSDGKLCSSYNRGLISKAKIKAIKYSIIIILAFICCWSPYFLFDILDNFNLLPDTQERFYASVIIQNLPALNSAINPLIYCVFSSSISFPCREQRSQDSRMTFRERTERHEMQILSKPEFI
A number is an active result; 0 = inactive; ? = inconclusive; - = no result given; [ ] = dose if it differs, or a comment. The call rests on the fitted dose curve; in most records, active means well fitted curve in the direction sought with a large enough effect; inconclusive means small, poorly fitted or top-dose-only effect, or another doubt; inactive means no such curve, though single readings can be large; an effect the other way counts as inactive or inconclusive.

SMILES	ERK EGF block	NPSR antag
O=C(O)C1CC=CCC1C(=O)N1CCN(c2nc(-c3ccccc3)c3ccccc3n2)CC1 (stereo not drawn)	-	0
Cc1cccc2c1N1C(=O)c3c(C(=O)O)cccc3C1CC2C (stereo not drawn)	0	0
O=[N+]([O-])c1cc2oc3c(c2c(C=NCc2ccccc2)c1O)CCCC3	0	10µM
CNc1nc(NC#N)nc(SC)n1	0	0
COc1ccc(-c2[nH]nc3oc(=O)c(CCO)c(C)c23)cc1	16µM	0
CC(C)(C)NC(=O)COC(=O)CNC(=O)c1cc(Cl)cc([N+](=O)[O-])c1	0	0
COc1cc([N+](=O)[O-])cc(/C=N/NC(=O)CSc2ccccn2)c1O	0	0
OCC(O)/C=N/Nc1nc(N2CCCCC2)nc(N2CCCCC2)n1 (stereo not drawn)	0	0
COc1cc(C(=O)Oc2c(CN3CCOCC3)cc(Cl)c3cccnc23)cc(OC)c1OC	-	0
Cc1ccc(-c2csc(NC(=O)c3cc([N+](=O)[O-])ccc3N3CCOCC3)n2)cc1	0	0
Cc1nc2ccc([N+](=O)[O-])cc2nc1C	0	0
COc1ccc(C(=O)n2nc(-c3ccccc3)nc2SC)cc1	-	0
CC[C@]1(c2ccccc2)NC(=O)N(C)C1=O	0	-
O=C(N/N=C/c1ccccn1)NC12CC3CC(CC(C3)C1)C2	0	0
C(=C\c1nc(-c2ccccc2)oc1Nc1ccc2ccccc2c1)/c1ccccc1	0	-
CCc1ccc(-n2c(=O)c3c(C)c(C(=O)N(C)C)sc3n(CC(=O)NCc3ccco3)c2=O)cc1	-	0
COc1ccccc1NS(=O)(=O)c1cc(NC(=O)C2CC2)ccc1N1CCOCC1	0	0
O=C(NC12CC3CC(CC(C3)C1)C2)c1ccc(S(=O)(=O)N2CCOCC2)cc1	-	0
CC1(C)OC(=O)C(=Cc2ccc(-c3ccc(Cl)c(C(=O)O)c3)o2)C(=O)O1	0	0
COc1cc(OC)c(-c2c3cc(O)c(=O)cc-3oc3cc(O)c(O)cc23)cc1OC	16µM	0
Cc1nnc(SCc2nc3scc(-c4ccccc4)c3c(=O)[nH]2)s1	0	0
CCOC(=O)N1CCC(N2CCN(C3CCCC3)C(CCO)C2)CC1 (stereo not drawn)	0	0
COc1cccc(C(=O)Oc2c(CN3CCOCC3)cc(Cl)c3cccnc23)c1	-	10µM
O=C(O)c1cc(-c2ccc(/C=C3/SC(=S)N(Cc4ccccc4)C3=O)o2)ccc1Cl	0	10µM
O=C(OCC(=O)N1CCN(C(=O)c2ccco2)CC1)c1cc(-c2ccc(Cl)c(Cl)c2Cl)nc2ccccc12	-	10µM
SMILES	ERK EGF block	NPSR antag
CCn1c(SCc2nc3scc(-c4ccccc4)c3c(=O)[nH]2)nnc1-c1cccs1	25µM	0
CN1C(=O)/C(=C2/C=Cc3ccccc3N2CCCS(=O)(=O)O)SC1=S	-	0
C/C(=N\NC(=O)c1ccn(C)n1)c1cccc(NC(=O)c2ccc(C)s2)c1	0	0
N#C/C(=C/c1ccco1)C(N)=S	0	0
CC(=O)[C@]1(O)CCC2C3CC(C)C4=CC(=O)C=CC4(C)[C@@]3(F)C(O)C[C@]21C (stereo partly drawn)	0	-
CCCCCNC(=O)c1ccc2c(=O)n(CCCN3CCCC3=O)c(=S)[nH]c2c1	0	0
CCCCCC(C)N (stereo not drawn)	0	-
Cc1nn(-c2ccccc2)c(Cl)c1/C=C1\SC(=S)NC1=O	-	10µM
O=C(O)CCC(=O)c1cccc2ccccc12	-	0
Nc1ncnc2nc(-c3ccc(N4CCOCC4)nc3)cc(-c3cccc(Br)c3)c12	0	-
CC(C)N(C(=O)COC(=O)c1ccccc1C(=O)c1ccc(Cl)c([N+](=O)[O-])c1)C(C)C	0	?
COC(=O)c1sccc1NC(=O)Nc1cccc(F)c1	0	0
COc1ccccc1CNCCCCCCNCCCCCCCCNCCCCCCNCc1ccccc1OC	0	13µM
CC1CCCC/C1=N/Nc1ccc([N+](=O)[O-])cc1[N+](=O)[O-] (stereo not drawn)	-	0
O=C1CC(c2ccc(F)cc2)Sc2nc(C34CC5CC(CC(C5)C3)C4)nn21 (stereo not drawn)	0	0
C=CCSC(=C(C#N)C#N)c1cc2c([nH]1)CCCC2	-	13µM
CC1OC(OC2C(OC3C(O[C@H]4CC[C@]5(C)C6C=C[C@]78OC[C@@]9(CC[C@@H](C)[C@H](C)C97)[C@H](O)C[C@@]8(C)[C@]6(C)CC[C@H]5C4(C)C)OC(C)C(O)C3O)OC(CO)C(O)C2O)C(O)C(O)C1O (stereo partly drawn)	11µM	?
CCN(CCCNC(=O)C1c2ccccc2C(=O)N(CCOC)C1c1ccc(F)cc1)Cc1ccccc1 (stereo not drawn)	0	10µM
O=C1S/C(=C/c2ccc(N3CCOCC3)o2)C(=O)N1Cc1ccc(F)cc1	-	0
CCN(CC)CCCNC(=O)C1c2ccccc2C(=O)N(CCOC)C1c1ccc(F)cc1 (stereo not drawn)	0	0
CCN(CC)c1ccc(N=Nc2nn(C)c(C)c2[N+](=O)[O-])cc1	16µM	0
COc1ccc(Nc2c([N+](=O)[O-])ccc3c2=NC2(CCCCC2)N=3)cc1	14µM	10µM
Cc1[nH]n(-c2ccccc2)c(=O)c1N=Nc1ccccc1	16µM	0
Cc1cc(NC(=O)c2c(C)noc2C)no1	0	0
c1ccc(-c2ccc(N3CC4(CCNCC4)C3)cc2)cc1	20µM	-
SMILES	ERK EGF block	NPSR antag
Cc1nn(-c2ccccc2)c(N2CCCC2)c1/C=C1\N=C(c2ccc(OC(C)C)cc2)OC1=O	0	0
COc1ccc(C(=O)c2ccc(Cl)cc2)cc1	-	0
COc1ccc(C(=O)Nc2c(-c3cccs3)c(=O)c3ccccc3n2C)cc1	5.6µM	0[7.67 µM]
O=C(c1ccccc1)c1c2c(cc3sc4ccccc4[n+]13)-c1cccc3cccc-2c13	0	10µM
CC(C)CC1NC(=O)C(CCCN)NC(=O)C(C(C)C)NC(=O)C2CCCN2C(=O)C(Cc2ccccc2)NC(=O)C(CC(C)C)NC(=O)C(CCCN)NC(=O)C(C(C)C)NC(=O)C2CCCN2C(=O)C(Cc2ccccc2)NC1=O (stereo not drawn)	3.5µM	-
CCN(CC(=O)Nc1cccc(C(C)=O)c1)S(=O)(=O)c1ccc(C)cc1	0	0
O=c1[nH][nH]cc1C=NCc1cccc(C(F)(F)F)c1	0	0
O=c1[nH]c(SCc2ccc(F)cc2Cl)nc2ccccc12	0	0
CCOC(=O)C1=C(C)Nc2nc3ccccc3n2C1c1ccc(O)cc1 (stereo not drawn)	0	0
N#C/C(=N\Nc1cccc(C(F)(F)F)c1)C(=O)c1csc(-c2cccnc2)n1	0	10µM
C[N+](C)(C)CCC(=O)c1cccc2ccccc12	?	32µM
CCOC(=O)c1ccccc1-n1c(C)cc(C2N=C(N)Nc3nc4ccccc4n32)c1C (stereo not drawn)	-	13µM
Cc1ccc(C(C)C)cc1NC(=O)Nc1ccc([N+](=O)[O-])cc1	0	10µM
Cn1[nH]c(C(F)(F)F)cc1=O	0	0
Cc1ccc(Nc2ncnc3ccccc23)cc1	25µM	0
CCOc1ccc(NC(=O)Nc2cc(C(C)C)ccc2C)cc1	0	0

Source: PubChem (National Center for Advancing Translational Sciences (NCATS))
